Data as given in PubChem BioAssay (Tox21).
Inconclusive results are not listed. Where a structure was tested more than once in an assay, its records may differ in their call. The source made the active and inactive calls. Unless noted, the call rests on the fitted dose curve; in most records, active means well fitted curve in the direction sought with a large enough effect in the repeat runs; inconclusive means weak or mixed curves; inactive means no such curve, though single readings can be large; an effect the other way counts as inactive or inconclusive.

Tests used:
[1] = qHTS assay to identify small molecule that activate the aryl hydrocarbon receptor (AhR) signaling pathway - cell viability counter screen (AID 743086);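 further: HepG2 liver cells carrying the AhR DRE luciferase reporter; series mostly up to about 70 µM; nearly all actives have a fitted effect of over 45% in size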
Procedure, shortened: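 HepG2-AhR-luc (HG2L7.5c1) cells, 4000/well, treated 24 h at 37 C with compound; viability measured as CellTiter-Fluor fluorescence after 30 min in the same wells as the luciferase read.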

[2] = molecular target: Peroxisome proliferator-activated receptor gamma (Homo sapiens) (UniProt P37231); experiment: qHTS assay to identify small molecule agonists of the peroxisome proliferator-activated receptor gamma (PPARg) signaling pathway (AID 743094; active means well fitted activation curve with a large enough effect in the signal ratio in the repeat runs, not every such curve was filed as active; the % refers to the signal ratio)
Peroxisome proliferator-activated receptor gamma (Homo sapiens), sequence (P37231 whole entry, looked up): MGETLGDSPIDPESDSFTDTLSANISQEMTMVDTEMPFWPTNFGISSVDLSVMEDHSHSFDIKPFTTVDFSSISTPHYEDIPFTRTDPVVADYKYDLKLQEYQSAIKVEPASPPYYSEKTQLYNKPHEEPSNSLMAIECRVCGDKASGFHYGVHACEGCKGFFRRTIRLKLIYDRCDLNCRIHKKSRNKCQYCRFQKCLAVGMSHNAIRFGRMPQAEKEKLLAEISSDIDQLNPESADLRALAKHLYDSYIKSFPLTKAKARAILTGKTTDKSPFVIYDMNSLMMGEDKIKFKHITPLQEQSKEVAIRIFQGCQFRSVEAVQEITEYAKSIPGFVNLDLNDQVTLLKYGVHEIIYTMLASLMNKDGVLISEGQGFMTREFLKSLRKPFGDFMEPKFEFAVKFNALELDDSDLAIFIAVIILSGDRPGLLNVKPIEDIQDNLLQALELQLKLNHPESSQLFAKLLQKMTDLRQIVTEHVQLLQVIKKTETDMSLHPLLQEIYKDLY
Procedure, shortened: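 GeneBLAzer PPARg UAS-bla HEK293H cells were plated, rested 5 h, then exposed to compounds for 17 h at 37C. Beta-lactamase activity was read by LiveBLAzer B/G FRET substrate fluorescence after 1 h at room temperature.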

[3] = molecular target: Peroxisome proliferator-activated receptor gamma (Homo sapiens) (UniProt P37231); experiment: qHTS assay to identify small molecule antagonists of the peroxisome proliferator-activated receptor gamma (PPARg) signaling pathway (AID 743191; calls by dose curve; further: series mostly up to about 63 µM; nearly all actives have a fitted effect of over 30% in size)
Procedure, shortened: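 GeneBLAzer PPARg UAS-bla HEK293H cells, 5 h post-plating, exposed to compounds 17 h at 37C. LiveBLAzer B/G FRET substrate added for 1 h at room temperature; beta-lactamase reporter read by fluorescence intensity.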

[4] = qHTS assay to identify small molecule antagonists of the peroxisome proliferator-activated receptor gamma (PPARg) signaling pathway - cell viability counter screen (AID 743194); settings: Potency: co-treated with 50 nM rosiglitazone; further: nearly all actives have a fitted effect of over 55% in size
Procedure, shortened: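 Cytotoxicity counter screen in PPARg-bla HEK293H cells, same wells as reporter assay. Compounds plus 50 nM rosiglitazone (final) for 17 h at 37 C, then viability read by CellTiter-Glo luminescence.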

[5] = qHTS assay for small molecule agonists of the antioxidant response element (ARE) signaling pathway (AID 743202; active means well fitted activation curve with a large enough effect in the signal ratio in the repeat runs, not every such curve was filed as active; the % refers to the signal ratio)
Procedure, shortened: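 ARE-bla HepG2 cells (beta-lactamase reporter under the antioxidant response element), plated 5 hours, then exposed to compounds 16 hours at 37 C. LiveBLAzer B/G FRET substrate added for 2 hours at room temperature; fluorescence intensity read.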

[6] = qHTS assay for small molecule agonists of the antioxidant response element (ARE) signaling pathway - cell viability counter screen (AID 743203; calls by dose curve; further: nearly all actives have a fitted effect of over 55% in size; further: potency means the concentration at half of the fitted maximal effect)
Procedure, shortened: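 ARE-bla HepG2 cells were plated, rested 5 h at 37C/5% CO2, then exposed to compounds in DMSO for 16 h. Viability was read as CellTiter-Glo luminescence after 30 min at room temperature, in the same wells as the ARE screen.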

[7] = qHTS assay for small molecule activators of the heat shock response signaling pathway - cell viability counter screen (AID 743209); further: nearly all actives have a fitted effect of over 50% in size; further: potency means the concentration at half of the fitted maximal effect
Procedure, shortened: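 HSE-bla HeLa cells plated overnight, then exposed to Tox21 compounds (23 nL in DMSO) for 5 h at 37 C. After the bla reporter read, CellTiter-Glo was added in the same wells and luminescence read after 30 min at room temperature.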

[8] = qHTS assay for small molecule activators of the heat shock response signaling pathway (AID 743210; active means well fitted activation curve with a large enough effect in the signal ratio in the repeat runs, with a control signal flat, not every such curve was filed as active; the % refers to the signal ratio; further: series mostly up to about 63 µM)
Procedure, shortened: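 HSE-bla HeLa cells (beta-lactamase reporter under heat shock response elements), plated overnight, then exposed to compounds 5 h at 37 C; LiveBLAzer B/G FRET substrate added, 2.5 h at room temperature, fluorescence intensity read.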

[9] = qHTS assay to identify small molecule agonists of the peroxisome proliferator-activated receptor delta (PPARd) signaling pathway - cell viability counter screen (AID 743211); further: nearly all actives have a fitted effect of over 55% in size
Procedure, shortened: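 Viability was measured as CellTiter-Glo luminescence (30 min, room temperature) in the same wells as the beta-lactamase readout. GeneBLAzer PPARd UAS-bla HEK293H cells received compound after 5 h plating and were incubated 17 h at 37 C.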

[10] = molecular target: Peroxisome proliferator-activated receptor delta (Homo sapiens) (UniProt Q03181); experiment: qHTS assay to identify small molecule agonists of the peroxisome proliferator-activated receptor delta (PPARd) signaling pathway (AID 743212; calls by dose curve)
Peroxisome proliferator-activated receptor delta (Homo sapiens), sequence (Q03181 whole entry, looked up): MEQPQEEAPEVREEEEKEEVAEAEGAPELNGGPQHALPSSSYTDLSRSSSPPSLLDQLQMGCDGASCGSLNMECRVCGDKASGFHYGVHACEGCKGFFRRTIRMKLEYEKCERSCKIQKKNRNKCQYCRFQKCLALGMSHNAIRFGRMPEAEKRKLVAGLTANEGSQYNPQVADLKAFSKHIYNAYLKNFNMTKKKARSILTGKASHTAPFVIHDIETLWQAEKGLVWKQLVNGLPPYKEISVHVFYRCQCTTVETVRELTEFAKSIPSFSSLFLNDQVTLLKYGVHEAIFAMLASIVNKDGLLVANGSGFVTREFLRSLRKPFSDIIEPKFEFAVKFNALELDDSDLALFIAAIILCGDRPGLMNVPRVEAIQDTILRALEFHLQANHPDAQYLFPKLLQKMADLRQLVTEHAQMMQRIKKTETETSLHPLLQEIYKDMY
Procedure, shortened: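 GeneBLAzer UAS-bla HEK293H cells carrying a PPARδ construct were exposed to compounds at 37 °C. Beta-lactamase activity was read by FRET fluorescence after 2 h at room temperature with LiveBLAzer B/G substrate.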

[11] = qHTS assay to identify small molecule antagonists of the peroxisome proliferator-activated receptor delta (PPARd) signaling pathway - cell viability counter screen (AID 743213); further: nearly all actives have a fitted effect of over 50% in size
Procedure, shortened: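 CellTiter-Glo was added to PPARd-bla HEK293H wells following 17 h compound treatment in the presence of 300 nM L165041. Luminescence was recorded after 30 min at room temperature.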

[12] = molecular target: Peroxisome proliferator-activated receptor delta (Homo sapiens) (UniProt Q03181); experiment: qHTS assay to identify small molecule antagonists of the peroxisome proliferator-activated receptor delta (PPARd) signaling pathway (AID 743215; active means well fitted inhibition curve with a large enough effect in the signal ratio in the repeat runs, not every such curve was filed as active; the % refers to the signal ratio;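 further: cells stimulated with agonist L165041 at 300 nM final during compound exposure; series mostly up to about 62 µM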)
Procedure, shortened: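 PPARd-bla HEK293H cells (UAS-bla reporter) preincubated 5 h, then given compound plus 300 nM final L165041 agonist for 17 h at 37 C. Beta-lactamase activity read by LiveBLAzer B/G FRET substrate fluorescence after 2 h at room temperature.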

[13] = molecular target: Bile acid receptor (Homo sapiens) (UniProt Q96RI1); experiment: qHTS assay to identify small molecule antagonists of the farnesoid-X-receptor (FXR) signaling pathway (AID 743217; active means well fitted inhibition curve with a large enough effect in the signal ratio in the repeat runs, not every such curve was filed as active; the % refers to the signal ratio)
Bile acid receptor (Homo sapiens), sequence (Q96RI1 whole entry, looked up): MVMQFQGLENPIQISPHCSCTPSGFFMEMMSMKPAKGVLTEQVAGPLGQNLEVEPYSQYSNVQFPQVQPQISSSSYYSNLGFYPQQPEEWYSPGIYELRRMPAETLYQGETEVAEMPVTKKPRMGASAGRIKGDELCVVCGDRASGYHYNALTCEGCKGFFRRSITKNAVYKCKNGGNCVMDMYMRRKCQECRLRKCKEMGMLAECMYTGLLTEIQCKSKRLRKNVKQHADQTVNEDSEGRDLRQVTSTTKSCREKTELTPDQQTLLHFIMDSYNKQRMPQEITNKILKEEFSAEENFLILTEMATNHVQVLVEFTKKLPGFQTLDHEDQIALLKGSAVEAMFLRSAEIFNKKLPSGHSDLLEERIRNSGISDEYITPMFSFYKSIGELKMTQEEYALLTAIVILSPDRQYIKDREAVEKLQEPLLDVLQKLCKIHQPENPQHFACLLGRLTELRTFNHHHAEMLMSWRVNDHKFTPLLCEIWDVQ
Procedure, shortened: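 FXR-UAS-bla HEK 293T cells (beta-lactamase reporter) given compound plus chenodeoxycholic acid (50 uM final), 16 h at 37C. LiveBLAzer B/G FRET substrate added for 2 h at room temperature; fluorescence read.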

[14] = qHTS assay to identify small molecule agonists of the farnesoid-X-receptor (FXR) signaling pathway - cell viability counter screen (AID 743218); further: nearly all actives have a fitted effect of over 45% in size; further: potency means the concentration at half of the fitted maximal effect
Procedure, shortened: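 FXR-UAS-bla HEK 293T cells exposed to compounds for 16 h at 37C. Cytotoxicity read in the same wells by CellTiter-Glo luminescence after 30 min at room temperature, following the beta-lactamase FRET read.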

[15] = molecular target: Bile acid receptor (Homo sapiens) (UniProt Q96RI1); experiment: qHTS assay to identify small molecule agonists of the farnesoid-X-receptor (FXR) signaling pathway (AID 743220; active means well fitted activation curve with a large enough effect in the signal ratio in the repeat runs, not every such curve was filed as active; the % refers to the signal ratio)
Procedure, shortened: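 Beta-lactamase reporter under UAS control in GeneBLAzer FXR HEK 293T cells (5000/well) measured with LiveBLAzer FRET substrate after 2 h at room temperature. Compound exposure lasted 16 h at 37C.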

[16] = qHTS assay to identify small molecule antagonists of the farnesoid-X-receptor (FXR) signaling pathway - cell viability counter screen (AID 743221; active means well fitted cell-killing curve with a large enough effect in the repeat runs, not every such curve was filed as active; further: nearly all actives have a fitted effect of over 50% in size)
Procedure, shortened: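 Cytotoxicity counter screen run in the FXR-bla reporter wells: HEK 293T cells exposed to compound with 50 uM (final) chenodeoxycholic acid for 16 h, 37 C, then viability measured by CellTiter-Glo luminescence after 30 min, room temperature.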

[17] = molecular target: Vitamin D3 receptor (Homo sapiens) (UniProt P11473); experiment: qHTS assay to identify small molecule agonists of the vitamin D receptor (VDR) signaling pathway (AID 743222; calls by dose curve)
Vitamin D3 receptor (Homo sapiens), sequence (P11473 whole entry, looked up): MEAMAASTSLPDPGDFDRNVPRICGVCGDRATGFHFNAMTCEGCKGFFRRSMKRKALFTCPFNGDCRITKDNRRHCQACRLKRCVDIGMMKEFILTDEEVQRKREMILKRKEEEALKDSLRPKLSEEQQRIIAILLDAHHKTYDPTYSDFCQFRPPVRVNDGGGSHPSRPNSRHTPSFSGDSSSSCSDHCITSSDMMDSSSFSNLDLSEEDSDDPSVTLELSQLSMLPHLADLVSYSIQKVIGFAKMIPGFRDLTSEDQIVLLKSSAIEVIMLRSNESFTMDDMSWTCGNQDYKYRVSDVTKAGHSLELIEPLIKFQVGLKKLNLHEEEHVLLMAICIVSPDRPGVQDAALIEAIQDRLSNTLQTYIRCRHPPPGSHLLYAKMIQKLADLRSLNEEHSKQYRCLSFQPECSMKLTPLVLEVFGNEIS
Procedure, shortened: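 VDR-bla cells plated 4 h at 37 C, then exposed to compounds for 16 h at 37 C. Beta-lactamase reporter activity measured by fluorescence after 2 h room-temperature loading with LiveBLAzer B/G FRET substrate.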

[18] = molecular target: Vitamin D3 receptor (Homo sapiens) (UniProt P11473); experiment: qHTS assay to identify small molecule antagonists of the vitamin D receptor (VDR) signaling pathway (AID 743223; active means well fitted inhibition curve with a large enough effect in the signal ratio in the repeat runs, not every such curve was filed as active; the % refers to the signal ratio)
Procedure, shortened: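 Antagonist mode: compound added to VDR-bla cells alongside agonist 1alpha,25-dihydroxyvitamin D3 (3 nM final), incubation 16 h at 37C. Read-out is LiveBLAzer FRET fluorescence, 2 h at room temperature.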

[19] = qHTS assay to identify small molecule agonists of the vitamin D receptor (VDR) signaling pathway - cell viability counter screen (AID 743224); further: nearly all actives have a fitted effect of over 50% in size; further: potency means the concentration at half of the fitted maximal effect
Procedure, shortened: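 VDR-bla cells, 4 h after plating, exposed to compounds for 16 h at 37C; viability then read in the same wells as CellTiter-Glo luminescence after 30 min at room temperature, following the bla FRET read.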

[20] = molecular target: Aryl hydrocarbon receptor (Homo sapiens) (UniProt P35869); experiment: qHTS assay to identify small molecule that activate the aryl hydrocarbon receptor (AhR) signaling pathway (AID 743085); further: nearly all actives have a fitted effect of over 15% in size; further: potency means the concentration at half of the fitted maximal effect;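 on activation: HG2L7.5c1 human HepG2 liver cells with stably integrated DRE-driven firefly reporter; series mostly up to about 70 µM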
Aryl hydrocarbon receptor (Homo sapiens), sequence (P35869 whole entry, looked up): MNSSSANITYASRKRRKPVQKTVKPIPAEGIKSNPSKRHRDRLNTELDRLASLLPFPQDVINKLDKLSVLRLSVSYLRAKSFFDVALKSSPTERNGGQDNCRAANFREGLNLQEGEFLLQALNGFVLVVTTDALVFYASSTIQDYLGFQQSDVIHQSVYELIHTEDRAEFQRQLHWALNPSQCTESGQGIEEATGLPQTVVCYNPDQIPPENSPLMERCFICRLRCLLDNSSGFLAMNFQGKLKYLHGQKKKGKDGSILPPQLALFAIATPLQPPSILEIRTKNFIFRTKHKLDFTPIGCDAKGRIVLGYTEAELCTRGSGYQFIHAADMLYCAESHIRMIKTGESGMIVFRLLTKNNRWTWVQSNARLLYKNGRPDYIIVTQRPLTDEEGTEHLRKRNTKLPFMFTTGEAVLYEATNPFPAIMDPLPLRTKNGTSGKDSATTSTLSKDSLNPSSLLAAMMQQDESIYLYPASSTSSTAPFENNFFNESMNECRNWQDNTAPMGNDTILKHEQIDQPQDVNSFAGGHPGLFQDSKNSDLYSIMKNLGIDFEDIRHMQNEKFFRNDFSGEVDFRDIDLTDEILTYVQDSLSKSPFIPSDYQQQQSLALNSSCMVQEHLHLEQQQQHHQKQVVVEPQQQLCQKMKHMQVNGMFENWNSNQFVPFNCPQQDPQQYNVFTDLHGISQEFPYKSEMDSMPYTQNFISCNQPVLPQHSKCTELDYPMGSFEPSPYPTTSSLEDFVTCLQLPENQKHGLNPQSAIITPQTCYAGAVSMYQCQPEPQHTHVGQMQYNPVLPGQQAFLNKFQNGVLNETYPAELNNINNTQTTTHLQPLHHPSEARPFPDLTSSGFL
Procedure, shortened: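 Luminescence (ONE-Glo) from a dioxin-responsive-element luciferase reporter in HG2L7.5c1 HepG2 cells after 24 hr compound exposure at 37C; viability measured by CellTiter-Fluor fluorescence beforehand.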

Measured: Potency

BrCc1ccc(Br)cc1
not listed: [20]
inactive: all other assays above

CCOC1Oc2ccc(OS(C)(=O)=O)cc2C1(C)C (stereo not drawn)
not listed: [1] | [4] | [5] | [6] | [8] | [13] | [15] | [18]
inactive: all other assays above

CNC(=O)Oc1cc(C)c(N(C)C)c(C)c1
not listed: [8] | [15] | [17] | [18] | [20]
inactive: all other assays above

C#CCOC(=O)/C=C(C)/C=C/CC(C)CCCC(C)C (stereo not drawn)
not listed: [1] | [3] | [10] | [11] | [19]
inactive: all other assays above

Cn1c(N)nc2c3cccnc3ccc21
active: [20] 4.61 µM
not listed: [1] | [3] | [10] | [18]
inactive: all other assays above

CCN[C@H](C)Cc1cccc(C(F)(F)F)c1
not listed: [1] | [3] | [5] | [10] | [15] | [17] | [18]
inactive: all other assays above

COC(=O)[C@@H](N)CCCN/C(N)=N/[N+](=O)[O-]
not listed: [1] | [5] | [10] | [14] | [17] | [18]
inactive: all other assays above

O=C(Cl)CCl
not listed: [1] | [3] | [5] | [18]
inactive: all other assays above

ClC1=C(Cl)C2(Cl)C(CBr)CC1(Cl)C2(Cl)Cl (stereo not drawn)
54.5 µM (active) and inactive: [6]
54.9 µM (active) and inactive: [7] | [14]
34.7 µM (active) and inactive: [19]
inactive: [20] | [2] | [5] | [8] | [9] | [10] | [12] | [17] | [18]

N[C@@H]1C[C@H]1c1ccccc1
not listed: [10] | [19] | [20]
inactive: all other assays above

O=C(NC(=O)c1c(F)cccc1F)Nc1cc(Cl)c(F)c(Cl)c1F
not listed: [1] | [3] | [5] | [11] | [13] | [15] | [16]
inactive: all other assays above

c1cncc([C@@H]2CCCCN2)c1
not listed: [1] | [4] | [13] | [15] | [16]
inactive: all other assays above
